Values joined by “and” are separate entries in the source; they are usually repeats but may differ in a detail not shown here. Identical values can stand only once. Results filed as inconclusive are left out. A structure can be active in one record and inactive in another. Active and inactive are the calls of the source. The call rests on the fitted dose curve; in most records, active means well fitted inhibition curve with a large enough effect; inconclusive means small, poorly fitted or top-dose-only effect; inactive means flat fitted curve, though single readings scatter.
Assay: Drug repurposing screens with cells derived from glioblastoma tumor samples (AID 1345199); further: nearly all actives have a fitted effect of over 40% in size
Conditions: GBM patient neurospheres viability, ATP luminescence, 48 h
Method: CD133+ cells were isolated from GBM patient biopsies and cultured as neurospheres. Neurospheres from four patients were used to screen the NCATS pharmaceutical collection (NPC) library of approved drugs and bioactive compounds. […] The neurospheres were incubated with drugs for 48 hours in 1536-well format, then assayed with an ATP content cell viability assay. […] These hits were cherry picked to confirm activity in the four original GBM lines screened plus three other slower growing GMB lines (unable to yield enough cells for a full primary screen). Variable activities of the confirmed primary hits in the different GBM patient lines were observed. The patient line 206 responded to the greatest number of compounds and line 923 responded to the least amount of active compounds.

[1] = at 20 µM (top of the series), tumour line C
[2] = at 21.2 µM (top of the series), tumour line B
[3] = at 21.2 µM (top of the series), tumour line D
[4] = at 21.3 µM (top of the series), tumour line A
[5] = at 45.9 µM (top of the series), tumour line B
[6] = at 45.9 µM (top of the series), tumour line D
[7] = at 46.1 µM (top of the series), tumour line C
[8] = at 46 µM (top of the series), tumour line A
On the % scale 0 is the no-effect control and ±100 the full control effect; potency means the concentration at half of the fitted maximal effect.

CCn1cc(C(=O)O)c(=O)c2cnc(N3CCNCC3)nc21
inactive: activity, negative = cell killing [1] -6% | activity, negative = cell killing [2] -11.9% | activity, negative = cell killing [3] -14.4% | activity, negative = cell killing [4] -22%

Nc1ccc(S(=O)(=O)Nc2ccc(Cl)nn2)cc1
inactive: activity, negative = cell killing [1] -15.3% | activity, negative = cell killing [2] -15.4% | activity, negative = cell killing [3] -6% | activity, negative = cell killing [4] -27.3% | activity, negative = cell killing [5] -5.57% | activity, negative = cell killing [6] -3.89% | activity, negative = cell killing [7] -7.4%

Cc1ncc(COP(=O)(O)O)c(C=O)c1O
inactive: activity, negative = cell killing [5] -4.54% | activity, negative = cell killing [6] 0.448% | activity, negative = cell killing [8] -18.9% | activity, negative = cell killing [7] 13%

N[C@H]1C(O)O[C@H](CO)[C@@H](O)[C@@H]1O (stereo partly specified)
inactive: activity, negative = cell killing [5] -5.64% | activity, negative = cell killing [6] 4.44% | activity, negative = cell killing [8] -25.4% | activity, negative = cell killing [7] -6.46%

COc1ccccc1O
inactive: activity, negative = cell killing [5] -3.97% | activity, negative = cell killing [6] 4.42% | activity, negative = cell killing [8] -31.4% | activity, negative = cell killing [7] 30.9% | activity, negative = cell killing (at 91.6 µM (top of the series), tumour line B) -1.8% | activity, negative = cell killing (at 91.6 µM (top of the series), tumour line D) -26.1% | activity, negative = cell killing (at 99.2 µM (top of the series), tumour line C) -15%

CCCCCCCCCCCCCCCCCCOCC(O)CO (stereo unspecified)
inactive: activity, negative = cell killing [5] 0.27% | activity, negative = cell killing [6] 9.38% | activity, negative = cell killing [8] -23.8% | activity, negative = cell killing [7] 24.6%

CC(=O)O[C@@]12CO[C@@H]1C[C@H](O)[C@@]1(C)C(=O)[C@H](O)C3=C(C)[C@@H](OC(=O)[C@H](O)[C@@H](NC(=O)OC(C)(C)C)c4ccccc4)C[C@@](O)([C@@H](OC(=O)c4ccccc4)[C@H]21)C3(C)C
inactive: activity, negative = cell killing [5] -12.5% and -11.2% | activity, negative = cell killing [6] -11.2% and -24.9%
active: Potency (tumour line A) 10 µM

CC1(C)S[C@@H]2[C@H](NC(=O)Cc3ccccc3)C(=O)N2[C@H]1C(=O)O (tested in a mixture with another compound)
inactive: activity, negative = cell killing [5] -3.74% | activity, negative = cell killing [6] -13.1% | activity, negative = cell killing [8] -22.7% | activity, negative = cell killing [7] -9.44%

N[C@H](C(=O)O)c1ccc(O)cc1
inactive: activity, negative = cell killing [5] -10.5% | activity, negative = cell killing [6] -7.17% | activity, negative = cell killing [8] -28.4% | activity, negative = cell killing [7] -10.2%

Reference: PubChem BioAssay (NCATS)
